NALP1 inh = blocks the NALP1 inflammasome reconstituted in yeast; S. cerevisiae NALP1/ASC/caspase-1 growth, X-gal OD620, 72 h; inhibition, % at 10 µM; 280,000 compounds, 0.61% hits; AID 2071; in the data active means inhibition mostly above about 24%, no sharp cut-off; inactive means mostly below about 32%
SUMO Mot1 rescue = blocks SUMOylation pathway, rescuing yeast Mot1-301 growth. AID 2716. growth rescue, % at 18.8 µM. 320,000 compounds, 1% hits. S. cerevisiae Mot1-301 growth rescue, ATP luminescence, 38.5C; percent above DMSO median, 100 means doubled;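 active means every valid replicate shows activation above 250% relative to neutral control wells; inactive means the rest, any valid replicate at or below 250%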;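 further: OY570 slx delta 5 strain wells were the positive control but not used for scaling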
CHT allo act = allosterically activates the human high affinity choline transporter | B-score at 10 µM | 310,000 compounds, 0.49% hits | Q9GZV3 | CHT-expressing cells, membrane potential dye, choline EC20; stronger effect = higher value; LV-AA mutant CHT in HEK293 cells | AID 488977;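 active means initial fluorescence not abnormally high and integrated response B-score, plate-corrected, over 3 SD above library mean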
Target sequence (Q9GZV3 whole entry, looked up): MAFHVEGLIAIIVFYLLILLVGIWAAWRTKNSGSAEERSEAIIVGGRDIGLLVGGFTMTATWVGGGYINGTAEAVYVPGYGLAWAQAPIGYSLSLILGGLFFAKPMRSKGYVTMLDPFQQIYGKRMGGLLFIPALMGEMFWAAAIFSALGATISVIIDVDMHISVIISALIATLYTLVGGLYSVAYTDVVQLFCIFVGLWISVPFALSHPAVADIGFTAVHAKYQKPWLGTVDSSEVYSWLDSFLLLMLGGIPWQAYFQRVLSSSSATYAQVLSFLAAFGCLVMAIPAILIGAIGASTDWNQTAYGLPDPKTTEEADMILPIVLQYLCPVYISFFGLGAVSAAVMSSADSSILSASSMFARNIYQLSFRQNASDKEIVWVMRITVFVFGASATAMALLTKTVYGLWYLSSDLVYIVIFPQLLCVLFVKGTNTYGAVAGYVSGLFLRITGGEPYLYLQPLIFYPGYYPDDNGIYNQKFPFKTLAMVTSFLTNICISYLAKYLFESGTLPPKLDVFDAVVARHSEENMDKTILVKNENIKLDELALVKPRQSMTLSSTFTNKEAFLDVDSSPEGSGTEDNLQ
CHT block = inhibitors of human choline transporter CHT. Q9GZV3. CHT-expressing cells, membrane potential dye, choline response; stronger effect = lower value. B-score at 10 µM. 310,000 compounds, 0.86% hits. AID 488975;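 active means B-score over 3 SD under the library average, and starting fluorescence ratio not unusually high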;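 further: choline stimulus applied at its EC90 after an EC20 pre-addition; B-score computed on integrated fluorescence ratio after choline addition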
Bfl-1 A1 inh = inhibitors of the anti-apoptotic protein A1, read as caspase activation; MEF A1-2A-BIM cells, Caspase-Glo 3/7 luminescence, 3 h; percent of clofoctol response, vehicle zero; caspase activation, % (test concentration not listed); 330,000 compounds, 0.066% hits;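 active means over half of replicate activation scores above 10%, or exactly half above 10 with the replicate mean above 10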
NLRP3 yeast inh = NALP3 inhibition in yeast; inhibition, % at 10 µM; Yeast reconstituted NLRP3/ASC/caspase-1, beta-gal luminescence, 24 h; 330,000 compounds, 0.39% hits;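 active means inhibition of 50% or more; inactive means inhibition below 50%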;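 further: plate controls were induced DMSO wells for no effect and uninduced yeast grown without galactose for full effect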
Yeast Mot1 SUMO = inhibits SUMO pathway, affecting Mot1-301 yeast growth. shares compounds with SUMO Mot1 rescue. S. cerevisiae Mot1-301 galactose growth, ATP luminescence, 24 h; -100 = growth of slx-deleted rescue strain. growth activity, percent, % at 42 µM. 2,300 tested, under 10 active;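 active means Signal drops as the depositor expects, and the fitted half-maximal dose is no more than ten times the top valid tested dose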;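 further: more negative values mean stronger growth rescue toward the control strain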
NALP3 confirm = NALP3 inhibition confirmation in yeast. AID 435006. 1,300 compounds, 81% hits. yeast expressing human NALP3, luminescence. shares compounds with NLRP3 yeast inh. inhibition, % at 10 µM; in the data active means inhibition above about 48%
Casp1 ASC ctr = active in yeast caspase-1-ASC counter-screen for NALP3 inhibitors; shares compounds with NLRP3 yeast inh; yeast expressing Caspase-1-ASC, luminescence counter screen; inhibition, % at 10 µM; 1,000 compounds, 66% hits; AID 488784
NALP3 yeast rt = confirmation retest of NALP3 inhibitors in yeast; shares compounds with NLRP3 yeast inh; yeast expressing human NALP3, luminescence read-out; inhibition, % at 10 µM; 1,000 compounds, 53% hits; AID 488794
CHT activ conf = human CHT activation, confirmatory screen; shares compounds with CHT allo act; activation, % at 10 µM; CHT-expressing cells, membrane potential dye fluorescence (FDSS); % of choline EC20–EC90 response window; HEK293 expressing CHT LV-AA mutant; choline added at its EC20; 2,500 compounds, 91% hits;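 active means primary screen active, with duplicate mean activation above negative control mean plus 3 SD, cut at about 11% in these data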
HEK293 MP dye = counter-screen for CHT activators: effect in parental HEK293 cells; 2,500 compounds, 62% hits; membrane potential dye fluorescence (FDSS); measured after EC20 choline addition; shares compounds with CHT allo act; ratio readout change at 10 µM, hits read low;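 active means duplicate-averaged ratio beyond 3 SD from buffer wells, up or down, though filed actives are nearly all decreases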
An asterisk follows results filed as active. Shown are actives, neighbours in structure and some others; about 3% of the full set was active somewhere. Unless noted, no stated cut-off is given here; in the data, active means inhibition above about 50%; inactive means the rest.

`C[C@]12CCC(=O)C=C1C=CC1C2CC[C@]2(C)C(=O)CCC12` (stereo partly drawn) gave SUMO Mot1 rescue -13, Bfl-1 A1 inh 0, NLRP3 yeast inh 50* and NALP3 confirm 57*.
`Cn1cc(C(=O)Cc2ccccc2)c2ccccc21` gave NALP1 inh 31, SUMO Mot1 rescue 671*, CHT allo act inactive, CHT block inactive, Bfl-1 A1 inh 0, NLRP3 yeast inh 33 and Yeast Mot1 SUMO 1.
For Cc1ccc(-c2cc(-c3ccc(C)cc3)[n+](-c3ccc(C(=O)O)cc3)c(-c3ccc(C)cc3)c2)cc1 the results were SUMO Mot1 rescue 16, CHT allo act inactive, CHT block inactive, Bfl-1 A1 inh 1 and NLRP3 yeast inh 13.
Screening Cc1cc(C)n(CCOC(=O)C2C(C=C(Cl)Cl)C2(C)C)n1 (stereo not drawn) returned NALP1 inh 8, SUMO Mot1 rescue 905*, CHT allo act inactive, CHT block inactive, Bfl-1 A1 inh 0, NLRP3 yeast inh 13 and Yeast Mot1 SUMO 0.
Screening CN(C=O)CP(=O)(O)CN(C)C=O returned NALP1 inh 29, SUMO Mot1 rescue 570*, CHT allo act inactive, CHT block inactive, Bfl-1 A1 inh 0, NLRP3 yeast inh -11 and Yeast Mot1 SUMO 0.
Screening O=C1NC(=O)C(=Cc2ccc(N3CCOCC3)cc2)C(=O)N1 returned NALP1 inh 0, SUMO Mot1 rescue 505*, CHT allo act inactive, CHT block inactive, Bfl-1 A1 inh 1, NLRP3 yeast inh 2 and Yeast Mot1 SUMO 0.
For C[n+]1c(-c2ccccc2)cc(CCCCc2cc(-c3ccccc3)[n+](C)c(-c3ccccc3)c2)cc1-c1ccccc1 the results were NALP1 inh 10, SUMO Mot1 rescue 368*, CHT allo act 6.8*, CHT block inactive, Bfl-1 A1 inh 1, NLRP3 yeast inh 5, Yeast Mot1 SUMO -1, CHT activ conf 50* and HEK293 MP dye -64*.
For CC1CN=C(NCc2ccccc2Cl)S1 (stereo not drawn) the results were NALP1 inh 18, SUMO Mot1 rescue -3, CHT allo act inactive, CHT block inactive, Bfl-1 A1 inh 0 and NLRP3 yeast inh 16.
`C[C@]12CCC3[C@@H](CC[C@@H]4C[C@H](O)CC[C@]34C)[C@@H]1CCC2=O` (stereo partly drawn) gave SUMO Mot1 rescue 37, CHT allo act inactive, CHT block inactive, Bfl-1 A1 inh 1, NLRP3 yeast inh 67*, NALP3 confirm 61*, Casp1 ASC ctr 71* and NALP3 yeast rt 61*.
CC1(C)C(c2ccccc2)=NC(c2cccnc2)N1O (stereo not drawn) was read as NALP1 inh 11, SUMO Mot1 rescue -15, CHT allo act inactive, CHT block inactive, Bfl-1 A1 inh 1 and NLRP3 yeast inh 14.

Screening results (PubChem BioAssay)
